# From PubChem BioAssay
# Active and inactive are the calls of the source. Unless noted, the rule behind the calls is not given here.
# Assays:
# [1] = test system: Wnt5a (protein binding on small-molecule microarray); experiment: small molecules binding Wnt5a protein – biophysical, small-molecule microarray, 635/667 nm fluorescence, primary screen (AID 1142); settings: 635 nm fluorescence, higher = more signal;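 note: fluorescence read at 667 nm with signal to noise per printed feature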
# [2] = ATP-based viability of Huh7 replicon cells – cell-based, CellTiter-Glo luminescence, basal, 48 h, cytotoxicity control for HCV replication inhibitor project, primary screen (AID 1143); settings: higher = more signal, called active from +8 up or from −8 down;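 note: Huh7 hepatoma cells carrying a hepatitis C replication reporter with no stimulus; test concentration not given here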
# [3] = Pseudomonas biofilm growth suppression – PAO1 strain, BacTiter-Glo luminescence, LB-PBS, primary screen (AID 1144); settings: P. aeruginosa PAO1 biofilm, 12 h, higher = more signal
# [4] = basal CRE-LacZ reporter activity in PC12 – cell-based, unstimulated, primary screen (AID 1145); settings: no forskolin, luminescence, 4.5 h, higher = more signal, called active from +8 up or from −8 down
# [5] = forskolin-driven CRE-LacZ activity in PC12 – cell-based, CRE-LacZ reporter, forskolin-stimulated, primary screen (AID 1146); settings: luminescence, 4.5 h, higher = more signal, called active from +8 up or from −8 down;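 note: PC12 cells with 6xCRE LacZ reporter stimulated by forskolin 10 µM; beta-galactosidase reporter signal reflecting CREB driven transcription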
# [6] = target: Streptavidin (Streptomyces avidinii) (UniProt P22629); experiment: compounds binding control protein streptavidin – biophysical, small-molecule microarray, 635/667 nm fluorescence, artefact control for SMM compound annotation, primary screen (AID 1147); settings: higher = more signal;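 note: signal reflects streptavidin binding to arrayed compounds as a control protein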
# [7] = probe aInhba binding on compound microarray – biochemical, small-molecule microarray, 635/667 nm fluorescence, primary screen (AID 1148); settings: higher = more signal;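 note: score merges 667nm spot fluorescence with signal-to-noise for antibody binding to printed compounds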
# [8] = target: Torsin-1A (Homo sapiens) (UniProt O14656); experiment: TOR1A wild-type binding on microarray – cell lysate, small-molecule microarray, lysate, 635/667 nm, primary screen (AID 1149); settings: COS7 hTOR1A-WT lysate, 635 nm fluorescence, higher = more signal
# [9] = target: Torsin-1A (Homo sapiens) (UniProt O14656); experiment: torsin A mutant lysate binding on microarrays – cell lysate, small-molecule microarray, COS7 lysate, 635/667 nm fluorescence, primary screen (AID 1150); settings: COS7 hTOR1A mutant lysate, 635 nm fluorescence, higher = more signal;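 note: score pools 667 nm emission and signal to noise measuring lysate protein binding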
# [10] = test system: Sonic hedgehog protein (Shh); experiment: Sonic hedgehog microarray binding compounds – biochemical, small-molecule microarray, 635/667 nm fluorescence, primary screen (AID 1151); settings: 635 nm fluorescence, higher = more signal;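 note: Shh protein binding to compounds spotted on small-molecule microarray slides; score combines spot fluorescence intensity with signal-to-noise across triplicate slides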
# [11] = optical density shifts of acrAB sulA E. coli – strain DRC41, OD650, 48 h, E. coli filamentation inducer project, primary screen (AID 1152); settings: higher = more signal, called active from +8 up or from −8 down;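 note: E. coli MC1000 strain DRC41 lacking acrAB efflux pump and sulA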
# [12] = probe aLefty1 binding on compound microarray – biochemical, small-molecule microarray, 635/667 nm fluorescence, primary screen (AID 1153); settings: higher = more signal;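 note: score merges spot fluorescence with signal-to-noise ratio from the scanned slide images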
# [13] = plasmodial surface anion channel blockers, osmotic lysis – cell-based, P. falciparum Indochina, OD700, 1 h, primary screen (AID 1154); settings: P. falciparum Indochina infected RBC osmotic lysis, higher = more signal, called active from +8 up or from −8 down
# [14] = plasmodial surface anion channel blockers, osmotic lysis – cell-based, P. falciparum Indochina, OD700, 2 h, primary screen (AID 1155);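 note: lysis reports solute entry through the parasite surface anion channel PSAC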; settings: P. falciparum Indochina infected erythrocytes, higher = more signal, called active from +8 up or from −8 down
# [15] = changes in parasitized red cell lysis, either direction – P. falciparum Indochina, OD700, 3 h, PSAC antagonist project, primary screen (AID 1156); settings: P. falciparum-infected erythrocytes, osmotic lysis, higher = more signal, called active from +8 up or from −8 down
# [16] = plasmodial surface anion channel blockers, osmotic lysis – cell-based, P. falciparum Indochina, OD700, 18 h, primary screen (AID 1157); settings: P. falciparum Indochina infected erythrocytes, osmotic lysis OD700, 18 h; higher = more signal, called active from +8 up or from −8 down
# [17] = S6 kinase pathway phospho-S6 level changes – cell-based, A549, cytoblot, luminescence, serum-stimulated, primary screen (AID 1158); settings: 5 h, higher = more signal;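 note: serum-stimulated A549 lung adenocarcinoma cells; signal is phosphorylated S6 detected by cytoblot immunostaining with HRP secondary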
# [18] = target: NADPH oxidase 2 (Homo sapiens) (UniProt P04839); experiment: compounds shifting NOX2 Amplex Red fluorescence – cell-based, HEK293-NOX2, PMA-stimulated, NOX inhibitor project, primary screen (AID 1159); settings: 45 min, higher = more signal, called active from +8 up or from −8 down; note: test concentration not given here
# [19] = target: NADPH oxidase 4 (Homo sapiens) (UniProt Q9NPH5); experiment: compounds shifting NOX4 Amplex Red fluorescence – cell-based, HEK293-NOX4, tetracycline-induced, NOX inhibitor project, primary screen (AID 1160); settings: HEK293-NOX4, Amplex Red H2O2 fluorescence, 45 min; higher = more signal, called active from +8 up or from −8 down
# [20] = target: NADPH oxidase 5 (Homo sapiens) (UniProt Q96PH1); experiment: compounds shifting NOX5 Amplex Red fluorescence – cell-based, HEK293-NOX5, NOX inhibitor project, primary screen (AID 1161); settings: HEK293-NOX5, ionomycin, 45 min, higher = more signal
# Sequence of NADPH oxidase 5 (Homo sapiens) (Q96PH1 whole entry, looked up): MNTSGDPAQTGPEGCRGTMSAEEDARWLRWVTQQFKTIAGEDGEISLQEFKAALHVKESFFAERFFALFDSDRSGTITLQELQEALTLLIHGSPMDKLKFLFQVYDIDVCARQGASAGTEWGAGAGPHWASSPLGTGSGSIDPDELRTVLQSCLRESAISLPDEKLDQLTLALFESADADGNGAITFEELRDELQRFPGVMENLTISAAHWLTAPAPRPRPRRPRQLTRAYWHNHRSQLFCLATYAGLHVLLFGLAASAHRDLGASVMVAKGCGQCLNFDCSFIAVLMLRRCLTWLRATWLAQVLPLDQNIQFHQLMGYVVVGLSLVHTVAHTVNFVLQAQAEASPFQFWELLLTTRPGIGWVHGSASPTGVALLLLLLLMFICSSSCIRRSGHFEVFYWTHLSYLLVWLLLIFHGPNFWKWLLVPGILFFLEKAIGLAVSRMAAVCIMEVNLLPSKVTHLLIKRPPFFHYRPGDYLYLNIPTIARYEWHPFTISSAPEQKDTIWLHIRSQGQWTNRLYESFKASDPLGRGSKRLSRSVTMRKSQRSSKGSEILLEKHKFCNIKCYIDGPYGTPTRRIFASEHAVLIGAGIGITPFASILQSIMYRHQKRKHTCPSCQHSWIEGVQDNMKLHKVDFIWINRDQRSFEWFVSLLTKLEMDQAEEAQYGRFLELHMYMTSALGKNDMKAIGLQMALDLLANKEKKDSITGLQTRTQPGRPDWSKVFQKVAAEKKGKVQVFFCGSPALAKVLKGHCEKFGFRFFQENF
# Sequence of Torsin-1A (Homo sapiens) (O14656 whole entry, looked up): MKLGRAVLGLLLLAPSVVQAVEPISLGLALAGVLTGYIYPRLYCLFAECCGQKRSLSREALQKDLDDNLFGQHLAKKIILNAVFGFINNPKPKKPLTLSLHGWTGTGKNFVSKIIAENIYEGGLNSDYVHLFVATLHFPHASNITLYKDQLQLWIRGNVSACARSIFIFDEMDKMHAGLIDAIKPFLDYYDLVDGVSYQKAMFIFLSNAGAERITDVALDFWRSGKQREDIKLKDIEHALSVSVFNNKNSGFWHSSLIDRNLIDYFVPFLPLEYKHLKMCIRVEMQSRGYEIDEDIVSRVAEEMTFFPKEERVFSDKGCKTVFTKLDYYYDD
# Sequence of Streptavidin (Streptomyces avidinii) (P22629 whole entry, looked up): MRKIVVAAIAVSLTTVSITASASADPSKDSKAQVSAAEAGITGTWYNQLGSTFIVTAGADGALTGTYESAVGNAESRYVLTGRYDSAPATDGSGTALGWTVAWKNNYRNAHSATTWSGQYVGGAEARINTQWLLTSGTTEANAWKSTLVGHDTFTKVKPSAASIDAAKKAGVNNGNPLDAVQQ
# Sequence of NADPH oxidase 4 (Homo sapiens) (Q9NPH5 whole entry, looked up): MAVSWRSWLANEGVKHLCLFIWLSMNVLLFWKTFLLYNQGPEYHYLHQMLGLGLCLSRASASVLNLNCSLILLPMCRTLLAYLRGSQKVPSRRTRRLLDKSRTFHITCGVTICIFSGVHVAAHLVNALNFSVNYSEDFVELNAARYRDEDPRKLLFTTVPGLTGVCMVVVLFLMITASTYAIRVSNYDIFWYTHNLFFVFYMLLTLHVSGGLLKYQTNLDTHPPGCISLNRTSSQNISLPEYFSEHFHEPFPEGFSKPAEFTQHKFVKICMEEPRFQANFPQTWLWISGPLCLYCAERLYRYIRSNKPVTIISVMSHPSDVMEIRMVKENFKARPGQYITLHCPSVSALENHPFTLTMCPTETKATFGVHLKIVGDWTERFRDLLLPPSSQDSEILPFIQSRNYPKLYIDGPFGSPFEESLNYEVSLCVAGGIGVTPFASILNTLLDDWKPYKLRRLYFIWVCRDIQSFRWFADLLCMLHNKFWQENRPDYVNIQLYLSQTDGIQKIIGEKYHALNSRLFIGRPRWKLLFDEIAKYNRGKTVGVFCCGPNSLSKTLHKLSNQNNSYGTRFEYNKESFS
# Sequence of NADPH oxidase 2 (Homo sapiens) (P04839 whole entry, looked up): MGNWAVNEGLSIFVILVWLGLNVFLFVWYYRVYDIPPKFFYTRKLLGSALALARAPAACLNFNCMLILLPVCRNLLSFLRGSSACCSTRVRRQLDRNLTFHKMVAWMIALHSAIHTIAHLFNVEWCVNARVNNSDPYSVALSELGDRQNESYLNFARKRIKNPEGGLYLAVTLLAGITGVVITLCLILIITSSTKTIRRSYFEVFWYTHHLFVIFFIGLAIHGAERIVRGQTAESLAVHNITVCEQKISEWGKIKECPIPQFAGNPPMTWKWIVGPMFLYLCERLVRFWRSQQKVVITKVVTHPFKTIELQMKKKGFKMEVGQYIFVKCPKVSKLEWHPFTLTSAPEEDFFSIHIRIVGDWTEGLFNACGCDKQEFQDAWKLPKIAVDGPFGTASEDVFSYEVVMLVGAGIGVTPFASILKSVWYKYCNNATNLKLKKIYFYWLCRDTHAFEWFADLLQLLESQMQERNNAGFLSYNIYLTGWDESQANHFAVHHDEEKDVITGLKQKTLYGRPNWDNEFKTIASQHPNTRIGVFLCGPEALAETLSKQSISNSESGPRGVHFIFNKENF
SMILES,composite z-score [1],z-score [2],z-score [3],z-score [4],z-score [5],composite z-score [6],composite z-score [7],composite z-score [8],composite z-score [9],composite z-score [10],z-score [11],composite z-score [12],z-score [13],z-score [14],z-score [15],z-score [16],z-score [17],z-score [18],z-score [19],z-score [20]
CC(CCN1CCCCc2nc(C)c(C)cc21)=NOC(C)CN1CCCc2nc(C)c(C)cc21 (stereo not given),0.871,-0.191 (inactive),-0.812 (inactive),-0.24 (inactive),0.0936 (inactive),1.42,0.637,1.19,0.863,1.73,-1.7 (inactive),0.79,1.6 (inactive),0.549 (inactive),-0.19 (inactive),0.488 (inactive),-0.569,-1 (inactive),0.11 (inactive),-1.79
CCN1C(=O)[C@H]2[C@H]3[C@H](O)[C@H](O)CC(=NOCc4ccccc4)[C@H]3CC[C@H]2C1=O,-0.0887,0.856 (inactive),-0.784 (inactive),0.25 (inactive),-0.332 (inactive),0.201,-0.189,0.171,0.46,0.109,-0.255 (inactive),-0.276,1.78 (inactive),0.012 (inactive),-0.824 (inactive),0.0113 (inactive),0.9,-0.145 (inactive),0.32 (inactive),-0.385
CC(C)CON=C1[C@H]2CCn3c(=O)n(-c4ccccc4)c(=O)n3[C@H]2[C@H](O)[C@@H]2O[C@H]12,0.134,0.893 (inactive),0.291 (inactive),0.797 (inactive),0.148 (inactive),-0.142,-0.102,0.235,0.189,0.445,0.424 (inactive),-0.105,0.175 (inactive),-0.2 (inactive),0.0794 (inactive),0.0344 (inactive),0.0305,-5.13 (inactive),0.018 (inactive),0.407
CCCNC(=O)OC[C@H]1O[C@H](CCON=C2[C@H]3CCn4c(=O)n(-c5ccccc5)c(=O)n4[C@H]3[C@H](O)[C@@H]3O[C@H]23)C=C[C@@H]1Oc1ccc(OC)cc1,0.14,-0.0238 (inactive),1.01 (inactive),0.899 (inactive),0.301 (inactive),-0.28,0.0294,0.0932,0.565,0.572,0.653 (inactive),0.198,1.69 (inactive),-0.0218 (inactive),0.378 (inactive),0.268 (inactive),-0.254,-1.58 (inactive),-0.373 (inactive),-0.987
CO[C@H]1COC(=O)[C@@H]2CCCN2C(=O)CC=C[C@@H](C)[C@H](OC)COC(=O)CC=C[C@@H]1C,0.191,-1.32 (inactive),-1.11 (inactive),2.42 (inactive),0.104 (inactive),-0.689,-0.0858,1.49,1.27,1.98,0.604 (inactive),-0.0974,-0.0558 (inactive),-1.3 (inactive),-0.464 (inactive),-1.7 (inactive),2.35,-0.331 (inactive),0.631 (inactive),0.557
CO[C@@H]1COC(=O)CC=C[C@@H](C)[C@H](OC)COC(=O)[C@H](COCc2ccccc2)NC(=O)CC=C[C@H]1C,-0.0092,-0.069 (inactive),0.204 (inactive),0.0664 (inactive),-0.707 (inactive),-1.15,-0.253,1.35,0.263,1.5,-0.991 (inactive),-0.147,-0.129 (inactive),0.151 (inactive),0.181 (inactive),0.354 (inactive),0.354,-1.79 (inactive),0.0385 (inactive),0.0539
COC(=O)CC=C[C@@H](C)[C@@H](C=NO[C@H](C)c1cn([C@@H]2COC[C@H]2O)nn1)OC,0.0282,0.324 (inactive),-1.66 (inactive),0.518 (inactive),-0.0094 (inactive),0.521,-0.159,0.73,0.863,0.76,0.319 (inactive),-0.0003,0.813 (inactive),0.499 (inactive),0.5 (inactive),0.415 (inactive),0.502,-0.0191 (inactive),0.488 (inactive),-0.0693
CO[C@@H]1COC(=O)CC=C[C@@H](C)COC(=O)[C@H](COCc2ccccc2)NC(=O)CC=C[C@H]1C,-0.146,0.185 (inactive),0.324 (inactive),0.605 (inactive),-0.201 (inactive),-0.214,-0.128,2.33,2.51,1.77,-0.0825 (inactive),-0.363,0.391 (inactive),0.331 (inactive),0.195 (inactive),0.403 (inactive),-0.186,0.978 (inactive),-1.24 (inactive),0.941
CCN1C(=O)[C@H]2[C@H]3[C@H](O)[C@H](O)CC(=NOC(C)CN4CCCCc5nc(C)c(C)cc54)[C@@H]3CC[C@H]2C1=O (stereo not given in full),0.185,0.06 (inactive),1.07 (inactive),0.778 (inactive),0.618 (inactive),-0.0098,-0.024,0.763,0.769,0.809,0.803 (inactive),-0.106,0.29 (inactive),0.15 (inactive),0.363 (inactive),0.317 (inactive),-0.518,-0.588 (inactive),-0.245 (inactive),-0.239
